# G9a block: G9a (human) methyltransferase inhibition; G9a H3K9 monomethylation, AlphaScreen, 2 h; Potency, µM (doses to about 102 µM), inactives show at the top dose activity, negative = inhibition, usual class: inhibitors; AID 504332; Q96KQ7; hit rate 8.8% among 350,000; also: potency is read from the fitted curve at half-maximal effect; % is scaled to controls: 0 for no effect and ±100 for the full control effect; nearly all actives have a fitted effect of over 75% in size
# Target sequence (Q96KQ7 913-1193 limits assumed): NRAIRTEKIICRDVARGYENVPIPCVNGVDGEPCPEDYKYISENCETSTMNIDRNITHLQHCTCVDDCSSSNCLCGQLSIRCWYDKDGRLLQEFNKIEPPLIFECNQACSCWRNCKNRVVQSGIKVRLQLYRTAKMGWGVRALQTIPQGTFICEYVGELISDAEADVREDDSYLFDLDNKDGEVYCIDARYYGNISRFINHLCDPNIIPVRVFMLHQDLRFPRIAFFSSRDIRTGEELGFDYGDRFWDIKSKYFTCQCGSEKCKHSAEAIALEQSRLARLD
#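 Compounds were preincubated with 20 nM G9a for 15 min, after which biotinylated H3K9 peptide (500 nM) and SAM (20 uM) started a 2 h room-temperature reaction. Monomethylated product was quantified by antibody-based AlphaScreen chemiluminescence.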
# JMJD2A Tudor: inhibitors of human JMJD2A Tudor domain | O75164 | AlphaScreen JMJD2A-Tudor / H3K4me3 peptide binding | Potency, µM (doses to about 114 µM), for inactives: top-dose activity change, negative = inhibition, actives largely listed as inhibitors | hit rate 4.4% among 390,000 | AID 504339; also: potency is read from the fitted curve at half-maximal effect; % is scaled to controls: 0 for no effect and ±100 for the full control effect; nearly all actives have a fitted effect of over 50% in size
# L3MBTL1 inh: blocks human L3MBTL1 | AlphaScreen L3MBTL1–H3K9me1 peptide binding | Potency, µM (doses to about 57.1 µM), for the others: at the top dose activity, negative = inhibition, hits mostly inhibitors | hit rate 0.66% among 230,000; also: potency is read from the fitted curve at half-maximal effect; % is scaled to controls: 0 for no effect and ±100 for the full control effect; nearly all actives have a fitted effect of over 60% in size
#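 L3MBTL1 (50 nM) pre-complexed 30 min with biotinylated H3(1-15)K9me1 peptide (75 nM), then compounds added for 30 min at room temperature; AlphaScreen streptavidin donor/nickel chelate acceptor beads (10 ug/mL final) read after 30 min dark incubation.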
# PI5P4K alpha inh: inhibitors of human PI5P4K alpha. PI5P4Kalpha enzyme, ADP-Glo luminescence, 60 min; active compounds read low. max response, %. hit rate 1.2% among 330,000. AID 652105; active = max response of -50% or lower; inconclusive = between -30% and -50%; inactive = -30% or higher; also: value at the top dose of about 77 µM; % is scaled to controls: 0 for no effect and ±100 for the full control effect
#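 PI5P4Kalpha ADP-Glo assay; 5 microM ATP final; 60 min RT reaction; HEPES pH 7.4/EGTA/CHAPS, 5% DMSO; controls lacking substrate or enzyme; luminescent end-point.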
# HP1b chromo inh: HP1-beta chromodomain-methylated histone interaction inhibition; hit rate 0.56% among 390,000; Potency, µM (series often up to 114 µM), for the others: top-dose activity change, negative = inhibition, most hits filed as inhibitors; P83916; AlphaScreen HP1-beta / biotin-H3K9me3 peptide binding; also: potency is read from the fitted curve at half-maximal effect; nearly all actives have a fitted effect of over 70% in size
# Target sequence (P83916 whole entry, looked up): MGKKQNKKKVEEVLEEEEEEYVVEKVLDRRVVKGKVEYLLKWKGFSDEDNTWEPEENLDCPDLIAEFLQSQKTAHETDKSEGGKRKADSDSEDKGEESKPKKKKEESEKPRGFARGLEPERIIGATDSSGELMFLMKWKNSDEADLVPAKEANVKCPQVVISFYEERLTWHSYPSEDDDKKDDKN
#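 AlphaScreen: HP1-beta (50 nM) preformed 30 min with biotin-H3(1-18)K9me3 peptide (50 nM) in PBS pH 7.4, 0.01% Tween-20. Compound added for 30 min at RT, then streptavidin donor/nickel chelate acceptor beads (10 ug/mL) for 30 min.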
# BAZ2B inh: blocks human BAZ2B. hit rate 4.4% among 360,000. AlphaScreen BAZ2B-H3K14Ac peptide displacement. Potency, µM (top dose mostly 114 µM), for the others: at the top dose activity change, negative = inhibition, most hits filed as inhibitors. Q9UIF8. AID 504333; also: potency is read from the fitted curve at half-maximal effect; % is scaled to controls: 0 for no effect and ±100 for the full control effect; nearly all actives have a fitted effect of over 60% in size
#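 AlphaScreen displacement: compounds (up to 110uM) incubated 30 min at room temperature with a preformed 50 nM BAZ2B/50 nM biotinylated H3K14Ac peptide complex in PBS pH 7.4 with Tween-20. Donor and acceptor beads at 10 ug/mL final added, 20 min light-protected before reading.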
# Numbers without * were called inactive; ? = inconclusive; . = not tested or not shown; [ ] = remark or other dose. Compounds with a hit are over-represented: about 11% of the library has one in this group of screens. Unless noted, calls follow the shape of the dose curve; as a rule, active = well fitted inhibition curve with a large enough effect; inconclusive = small, poorly fitted or top-dose-only effect; inactive = no such curve, though single readings can be large or run the other way.
SMILES,G9a block,JMJD2A Tudor,L3MBTL1 inh,PI5P4K alpha inh,HP1b chromo inh,BAZ2B inh
C=Cc1ccc(Cn2c(C(=O)O)c(CNCCc3ccco3)c3ccc(C)cc32)cc1,?,?,.,.,-13%,45µM*
COc1ccc(C(=O)CSc2cc(C)[nH]c(=O)n2)cc1,?,?,.,-63*,-13%,50µM*
COc1ccc(-c2csc(NC(=O)CSc3ccc(Br)cc3)n2)c(OC)c1,25µM*,-16%,-7%,-1,16%,?
CCN(CC)C(=O)c1sc(NC(=O)c2nc3ncccn3n2)c(C(=O)OC)c1C,?,-17%,.,.,27%,?
COc1ccc(CN2CCN(S(=O)(=O)c3ccc(C)cc3)CC2)cc1OC,.,50µM*,.,-7,?,.
CCCc1nn2c(=O)cc(COC(=O)c3ccccc3NC(=O)C3CCCCC3)nc2s1,?,-29%,.,.,-15%,-7%
Cc1ccc(NC(=O)C2CCCN2C(=O)Oc2ccccc2)c(C)c1 (centres undefined),.,-9%,20%,3,49%,-9%
COc1cc2c(cc1NCc1ccccn1)oc1ccccc12,?,45µM*,-12%,3,?,45µM*
CC1CCN(S(=O)(=O)c2ccc(NC(=O)Cc3ccc(S(=O)(=O)N4CCOCC4)s3)cc2)CC1,4%[0.501 µM],-10%,-2%,3,28%,-29%
COCCn1c(=O)c(C)nc2cnc(Nc3ccccc3)nc21,1%[0.501 µM],.,.,.,.,.
Cc1cc(C)n2c(Nc3ccc4c(c3)OCCO4)c(-c3ccc(C)o3)nc2n1,50µM*,-35%,.,-4,0%,?
Cc1cccc(-c2nc3ccccc3c3nncn23)c1,15%[59 µM],-6%[57.1 µM],9%,7,45%,5%
CN1CCC(N(C)C(=S)NC(=O)c2cc(-c3cccc(Br)c3)nc3ccccc23)CC1,?,13µM*,-10%[11.4 µM],?,-11%,?
COc1ccc(/C=C2\SC(=S)N(CCCC(=O)N3CCOCC3)C2=O)cc1OC,9%,-18%,.,3,-10%,-17%
O=C(NC(=S)Nc1ccc(N2CCOCC2)cc1)c1ccc(Cl)cc1,?,-11%,-4%,9,-12%,0%
O=C(Nc1ccc2c(c1)nc1n2CCN(Cc2ccccc2)C1)NC1CCCCC1,22µM*,-23%,.,.,22%,-3%
O=C(N/N=C/c1ccc2c(c1)OCO2)c1cc(-c2ccccc2)nc2ccccc12,14%[59 µM],-20%,-1%,12,22%,-4%
CNc1ccc(Br)cc(C(=O)/C=C/c2ccc(OC)cc2)c1=O,10µM*,-31%,-16%,-25,-9%,45µM*
CC(C)Cn1c(=O)c2sccc2n2c(CCCC(=O)NCc3ccccc3Cl)nnc12,3%[59 µM],6%,.,.,35%,-2%
CCCCn1nnc(NC(=S)NC(=O)c2ccc(-c3cccc(Cl)c3Cl)o2)n1,45µM*,?,-7%,-2,-24%,-8%
C=CCNc1nc(-c2cc3ccccc3o2)cs1,11µM*,-22%,-10%,-1,-10%,?
O=C(NCc1ccc(Cl)cc1)c1cnc(N2CCOCC2)c2ccccc12,8%[59 µM],3%,.,.,25%[57 µM],1%
Cc1cc(Br)cc(C)c1NC(=O)c1sc2ncn(Cc3cccc(F)c3)c(=O)c2c1C,-18%[59 µM],-10%,.,.,50%,3%
Fc1ccccc1Cn1c(-c2ccccc2)nc2ccccc21,36%[59 µM],5%,.,.,98%,106%
O=C(N/N=C/c1cccc([N+](=O)[O-])c1O)c1cccs1,50µM*,50µM*,?,-51*,3%,22µM*
Cc1cccc(-c2nn(-c3ccccc3)cc2C(=O)N(C)CC(=O)Nc2ccc(N3CCOCC3)cc2)c1,7.9µM*,-21%,0%,-6,3%,?
COc1cccc(C(=O)Nc2ccccc2C(=O)N2CCCC2)c1,11%,-10%,.,-3,22%,?
COc1ccc(/C(C)=N/NS(=O)(=O)c2ccccc2)c(OC)c1,?,-7%,5%,1,70%,-11%
C=CCNC(=S)NC(=O)c1csc([N+](=O)[O-])c1,25µM*,-31%,-20%,-27,-15%,-21%

# Source: PubChem BioAssay
